This is an account of results in PubChem BioAssay (NCATS).

Inconclusive results are not listed. Calls of active or inactive are those of the source. Calls come from the whole dose curve.

A short description of this test: A High-Content qHTS Against Drug Library for the Identification of Small Molecules that Inhibit DYT1 Early Onset Primary Dystonia-Associated Cell Pathology (AID 1645839). The settings on record: HEK293 Flp-In EGFP-delE TorsinA, punctate imaging, 48 h; series mostly up to 46.1 µM. In outline: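 Flp-In T-REx 293 cells with tetracycline-inducible EGFP-delE hTOR1A (WT EGFP-hTOR1A as reference), 800 cells/well; compound added with tetracycline, 48 h at 37 C. Fixed, permeabilized cells imaged; %pathology (punctate TorsinA) primary, cell count counterscreen.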
On the technique in general: Quantitative high-throughput screening tests each substance at several concentrations.
`C[N+]1(C)[C@@H]2CC[C@H]1CC(OC(=O)C(CO)c1ccccc1)C2` (some centres undefined): the compound was classed as inactive.
Take `COc1cc(C[C@@H](C)N)c(OC)cc1C`: the compound was called inactive.
For `OC(O)C(Cl)(Cl)Cl`, the compound was called inactive.
As for `C1CN2CCC1CC2`, the entry is “inactive”.
On to `O=C(CCCCl)c1ccc(F)cc1`, for which the result was inactive.
For the compound `c1ccc2nc(N3CCNCC3)ccc2c1`, the compound was classed as inactive.
Regarding `CC(C)[N+](C)(CCC(C(N)=O)(c1ccccc1)c1ccccc1)C(C)C`, the outcome was inactive.
Turning to `CCOC(=O)NC(O)C(Cl)(Cl)Cl` (centres undefined), the call was inactive.
In the case of `CC(C)C(Br)C(=O)NC(N)=O` (centres undefined), the compound was called inactive.
Consider `COc1ccc(OC)c(CC(C)N)c1` (centres undefined), for which the call was inactive.
Take `COc1cc(N)c(Cl)cc1C(=O)NC1CN2CCC1CC2` (centres undefined): the compound was classed as inactive.
As for `N#Cc1nn(-c2c(Cl)cc(C(F)(F)F)cc2Cl)c(N)c1S(=O)C(F)(F)F` (centres undefined), the outcome was inactive.
Under `CCN(CC)CCOC(=O)C(C)(c1ccccc1)c1ccccc1` stands “inactive”.
Consider `CCOC(=O)c1cncn1C(C)c1ccccc1` (centres undefined), for which the outcome was inactive.
Regarding `CC[C@H]1C[C@H]2[C@@H]3CCC4=CC(=O)CC[C@@H]4[C@H]3CC[C@]2(C)[C@H]1O`, the call was inactive.
As for `C#C[C@]1(O)CC[C@H]2[C@@H]3CCC4=CC(=O)CCC4=C3C=C[C@@]21CC`, the entry is “inactive”; as for `CCOC(=O)NC(C)(C)Cc1ccc(Cl)cc1`, “inactive”.
`COCC(=O)N(c1c(C)cccc1C)C(C)C(=O)OC` (centres undefined): the outcome was inactive.
For `ClC1=C(Cl)C2(Cl)C(CBr)CC1(Cl)C2(Cl)Cl` (centres undefined), the compound was called inactive.
For the compound `CC(Cc1ccccc1)NCc1ccccc1Cl` (centres undefined), the result was inactive.
For `CC(Cc1ccc2c(c1)OCO2)NO` (centres undefined), the compound was called inactive.
`Oc1c(Br)cc(Br)cc1Br`: the result was inactive.
As for `NCc1cccnc1`, the entry is “inactive”; as for `CCOC(=O)C(c1c(O)c2ccccc2oc1=O)c1c(O)c2ccccc2oc1=O`, “inactive”; as for `C[C@@H]1O[C@@H](O[C@@H]2C=C3CC[C@@H]4[C@H](CC[C@]5(C)[C@@H](c6ccc(=O)oc6)CC[C@]45O)[C@@]3(C)CC2)[C@H](O)[C@H](O)[C@H]1O`, “inactive”.
Regarding `CCCOC(=O)Cc1ccc(OCC(=O)N(CC)CC)c(OC)c1`, the compound was called inactive.
As to `CCOC(=O)c1ncn2c1CN(C)C(=O)c1c(I)cccc1-2`, the compound was classed as inactive.
For `CN(C)C(=O)Oc1cc(OC(=O)N(C)C)cc(C(O)CNC(C)(C)C)c1` (centres undefined), the call was inactive.
Consider `CN1C[C@@H](NS(=O)(=O)N(C)C)C[C@@H]2c3cccc4c3c(cn4C)C[C@H]21`, for which the outcome was inactive.
With `Cc1nnc2n1-c1sc(CCC(=O)N3CCOCC3)cc1C(c1ccccc1Cl)=NC2`, the compound was classed as inactive.
Turning to `CN1C(=O)CN=C(c2ccccc2)c2cc([N+](=O)[O-])ccc21`, the compound was called inactive.
As for `CCS(=O)(=O)C(C)(C)S(=O)(=O)CC`, the entry is “inactive”.
Take `COc1cc(CC#N)cc(OC)c1OC`: the result was inactive.
Take `C[N+](C)(C)CCOC(=O)C(O)(c1ccccc1)c1ccccc1`: the outcome was inactive.
Turning to `C[C@]12CC[C@H]3[C@@H](CCC4=CC(=O)CC[C@@H]43)[C@@H]1CC[C@@H]2O`, the compound was classed as inactive.
As for `CCNc1nc(Cl)nc(NCC)n1`, the compound was classed as inactive.
With `O=c1[nH]c2cc(Cl)ccc2n1C1CCNCC1`, the result was inactive.
In the case of `C[C@]12CC[C@H]3[C@@H](CC=C4C[C@@H](O)CC[C@@]43C)[C@@H]1CC[C@@H]2O`, the outcome was inactive.
Take `CCN1CCCC1CNC(=O)C(O)(c1ccccc1)c1ccccc1` (centres undefined): the outcome was inactive.
